PvdQ acylase = blocks Pseudomonas aeruginosa PvdQ acylase activity | purified PvdQ acylase, fluorescence plate reader | AID 488965 | hit rate 0.063% among 340,000 | inhibition, % at 10 µM; in the data active = inhibition above about 30%, passing the limit was not always enough; inconclusive = no clear call, values can overlap the other calls;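 also: 0% = vehicle neutral wells and 100% = reference inhibitor wells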
miR122 inh = miR-122 inhibition in Huh7 cells. Huh7 miR-122 Renilla luciferase sensor, 48 h; neutral wells = 0, positive control = 100. hit rate 0.3% among 340,000. activation (reporter increase), % at 12.5 µM;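 active = mean replicate activation score at least 90 and every replicate individually at or above 90; inconclusive = only one of the two criteria met; inactive = neither criterion met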;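 also: higher luciferase means less miR-122 activity so hits act as miR-122 inhibitors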
DENV2 CPE rescue = protects cells from dengue virus 2 cytopathic effect; DENV2-infected cells, cytopathic effect rescue, plate reader; AID 651640; hit rate 1.7% among 350,000; CPE inhibition, % at 9.99 µM; in the data active = CPE inhibition above about 20%, passing the limit was not always enough; inconclusive = no clear call, values can overlap the other calls; tested in BHK-21 cells;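 also: 0% = median of neutral control wells and 100% = median of positive control wells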
PGC1a acetyl inh = lowers PGC1a acetylation signal in U2OS cells. AlphaScreen anti-acetyl-lysine; with virally co-expressed GCN5 acetyltransferase. inhibition, % at 15.6 µM. hit rate 0.17% among 350,000. AID 651687;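 active = every replicate shows inhibition of at least 40%; inconclusive = mean inhibition at least 40% but some replicate below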;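 also: 0% = neutral control wells and 100% = positive control wells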
Statin myotox sup = suppressors of simvastatin-induced myotoxicity in C2C12 myotubes; ATP luminescence, 48 h; scaled: DMSO 0, geranylgeraniol control 100; rescue of ATP level, % at 7.49 µM; hit rate 0.78% among 330,000;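 active = mean ATP rescue above about 67%, or every replicate alone reaching that limit, limit read from the data, passing the limit was not always enough; inconclusive = no clear call, values can overlap the other calls; inactive = mean under the limit and some replicate under it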;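 also: myotubes were challenged with 10 µM simvastatin during compound exposure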
Starred values were filed as active, the others as inactive; ? = inconclusive; . = no result shown; + = active, no number; ! = a repeat was not active; [ ] = another dose, or the depositor's remark. Sampled rows, rich in hits. Any-hit rate of the full collection: about 2.2%.

SMILES	PvdQ acylase	miR122 inh	DENV2 CPE rescue	PGC1a acetyl inh	Statin myotox sup
C[C@@H]1CN([C@@H](C)CO)C(=O)Cc2cc(NS(=O)(=O)c3cn(C)cn3)ccc2O[C@@H]1CN(C)Cc1ccc(-c2ccccc2)cc1	.	-11[16.7 µM]	6	7	11
COCc1cc(C)nc(N2CCN(Cc3ccccc3)CC2)c1C#N	-11	-2	.	-3	106*
O=C1CNC[C@H]2[C@@H](c3ccc(-c4ccccc4F)cc3)[C@H](CO)N12	.	.	3	1	.
C[C@@H]1CCCCO[C@H](CN(C)S(=O)(=O)c2ccc(F)cc2)[C@@H](C)CN([C@@H](C)CO)C(=O)c2cc(NC(=O)Nc3ccc(F)cc3)ccc2O1	.	-4[16.7 µM]	-3	8	.
C#Cc1ccc([C@@H]2C=C(C(=O)NCc3nc4ccccc4[nH]3)O[C@H](OCC)[C@H]2CCCO)cc1	-2	-4	22*!	.	2
COc1ccccc1-c1c(C)nn2c(N3CCN(Cc4ccccc4)CC3)cc(C)nc12	0	-6	55*	-4	-16
CO[C@@H]1CN(C)C(=O)c2cc(NC(=O)Nc3ccccc3)ccc2OC[C@@H](C)NC[C@@H]1C	.	1[16.7 µM]	4	.	0
CCCN1C[C@@H](C)[C@@H](OC)CN(C)C(=O)c2cc(NC(=O)c3cccc(F)c3)ccc2OC[C@@H]1C	.	0[16.7 µM]	27*	0	-1
CN(C)C1(CNC(=O)C2CCN(S(=O)(=O)c3ccccc3C(F)(F)F)CC2)CCCCC1	-8	-1	31*	2	-9
Cc1ccccc1-c1ccc2c(c1)O[C@@H](CN(C)C(=O)C1CC1)[C@@H](C)CN([C@@H](C)CO)S2(=O)=O	.	.	-5	1	-54
Cc1ccc(S(=O)(=O)N[C@@H](C)CO)cc1	.	.	15	.	.
O=C(CN1CCN(c2ccccn2)CC1)Nc1ccc(F)cc1	-20	-5	.	-10	116*
COc1ccccc1-c1cncc(NC(C)=O)n1	.	-3	27*	7	1
C[C@H]1CN([C@@H](C)CO)C(=O)c2cc(NC(=O)Nc3cccc4ccccc34)ccc2O[C@@H]1CN(C)C(=O)Nc1ccc(C(F)(F)F)cc1	.	12[16.7 µM]	0	18	29
O=C(Nc1cccc(-n2cnnn2)c1)C1CCCN(C(=O)Cc2cccc(Cl)c2)C1 (stereo not given)	.	4	61*	-13	5
CCCNC(=O)N1C[C@@H](O)COC[C@H]2O[C@@H](CC(=O)NCc3ccc(Cl)c(Cl)c3)CC[C@@H]21	.	-4[16.7 µM]	0	2	-1
CC1CCN(C(=O)CSc2nnc(CNC(=O)COc3ccc(Cl)cc3)o2)CC1	-15	7	.	-12	96*
CCNc1nc(N)nc(Oc2ccc(OCCOc3ccccc3)nn2)n1	0	151*	.	.	.
Cc1ccc(S(=O)(=O)/N=C2\C=C(Nc3cccc(C(=O)O)c3)C(=O)c3ccccc32)cc1	-9	-5	-1	-1	-402
O=C(N[C@H]1C=C[C@@H](CC(=O)N2CCCCC2)O[C@@H]1CO)c1ccccn1	.	.	-14	4	3
O=S(=O)(c1ccccc1F)N1CC[C@H]2[C@H](CO)Nc3ccc(-c4cccc(F)c4)cc3[C@H]21	.	28[16.7 µM]	29*	-9	-5
O=C(Nc1cccc(F)c1)N1C[C@@H]2[C@H](c3ccccc31)[C@H](CO)N2C(=O)Cc1ccccn1	.	21[16.7 µM]	19	-6	-16
Nc1ncc(Br)cc1S(=O)(=O)NC1CCCCC1	-10	126*	-2	3	0
CCC(=O)NCCc1nc2ccccc2n1Cc1ccccc1	-1	-4	.	7	124*
COc1ccc(S(=O)(=O)NC2CC3CCC2C3)cc1Cl (stereo not given)	-12	108*	11	-7	-3
C[C@@H]1CN([C@@H](C)CO)C(=O)c2cc(NS(=O)(=O)c3ccc(F)cc3)ccc2O[C@H]1CN(C)Cc1ccc(-c2ccccc2)cc1	.	-26[16.7 µM]	-3	10	71*
O=C(CN(c1ccc(F)cc1)S(=O)(=O)c1ccccc1)NCc1ccco1	-14	-6	.	-24	103*
O=C(C[C@@H]1CC[C@@H]2NC[C@H](O)COC[C@H]2O1)NCCc1ccccc1	.	-8[16.7 µM]	10	1	1

Screens as filed in PubChem BioAssay.
